Data taken from PubChem BioAssay (NCATS).
Results filed as inconclusive are left out. Activity calls are given as the source filed them. Calls follow the shape of the full dose curve.

assay: Cell Viability - BJ (AID 421); conditions: BJ fibroblast viability, qHTS;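 also: cells exposed to compound for 40 hours at 37 °C before readout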
From the text: NIH Chemical Genomics Center [NCGC]
NIH Molecular Libraries Screening Centers Network [MLSCN]
National Institutes of Environmental Health Sciences [NIEHS]
National Toxicology Program [NTP]
We have developed a 1536-well cell-based assay for quantitative high throughput screening (qHTS) against a number of cell lines to determine in vitro cytotoxicity of small molecules. This particular assay uses the BJ cell line from ATCC which is derived from normal human foreskin fibroblasts.
NCGC Assay Protocol Summary:
The CellTiter-Glo luminescent cell viability assay (Promega) is a homogeneous method to measure the number of viable cells in culture. The end point readout of this assay is based on quantitation of intracellular ATP, an indicator of metabolic activity, using the luciferase reaction. Luciferase catalyzes the oxidation of beetle Luciferin to oxyluciferin and light in the presence of ATP. The luminescent signal is proportional to amount of ATP present.
Using the CellTiter-Glo luminescent cell viability assay, the amount of cellular ATP was measured in the BJ cell line with complete culture medium following compound treatment for 40 hours. The assay was performed in opaque white Kalypsys 1536-well plates. In the screen, tamoxifen and doxorubicin were used as positive controls. Library compounds were measured for their ability to cause acute toxicity in the cell line, as reflected by a decrease in intracellular ATP levels, in a concentration-dependent manner. Data were normalized to the controls for basal activity (DMSO only) and 100% inhibition (100 uM tamoxifen). AC50 values were determined from concentration-response data modeled with the standard Hill equation.
qHTS protocol fo CellTiter Glo BJ cellular assay
[Step] [Parameter] [Value] [Description]
1. Reagent; 5 uL; 1500 BJ cells/well
2. Time; 5 hr; 37 °C incubation
4. Controls; 23 nL; Tamoxifen 0.34 uM to 100 uM & Doxorubicin 0.02 nM to 100 uM
5. Time; 40 hr; 37 °C incubation
6. Reagent; 5 uL; CellTiter Glo reagent
7. Time; 20 min; Room Temperature
8. Detection; Luminescence; Viewlux plate reader
Keywords: cell viability, cytotoxicity, BJ cell line, luminescence, NTPHTS, NTPHTS_NCGC, NIEHS, EPA, DSSTox, MLSMR, MLSCN, NIH Roadmap, qHTS, NCGC
Potency is read from the fitted curve at half-maximal effect.

| Compound | Potency |
| --- | --- |
| OCC(Cl)CCl (stereo not given) | > 92 µM (inactive) |
| CC(C)OC(=O)Cc1ccccc1 | > 92 µM (inactive) |
| CN(C)c1ccc(N)cc1 | 28.3 µM (active) |
| Nc1cc(Cl)ccc1Cl | > 92 µM (inactive) |
| CN=C=O | > 92 µM (inactive) |
| Cc1cc(C)cc(OP(=O)(Oc2cc(C)cc(C)c2)Oc2cc(C)cc(C)c2)c1 | > 92 µM (inactive) |
| Nc1c(Br)cc([N+](=O)[O-])cc1[N+](=O)[O-] | > 92 µM (inactive) |
| O=[N+]([O-])c1c(Cl)c(Cl)c(Cl)c(Cl)c1Cl | > 92 µM (inactive) |
| CC(Cl)CCl (stereo not given) | > 92 µM (inactive) |
| Cl/C=C/CCl | > 92 µM (inactive) |
| NC1CCC(CC2CCC(N)CC2)CC1 (stereo not given) | > 92 µM (inactive) |
| Nc1cccc(Cl)c1 | > 92 µM (inactive) |
| CCCCCCCCCCCOC(=O)c1ccccc1C(=O)OCCCCCCCCCCC | > 92 µM (inactive) |
| CCN(CC)CCO | > 92 µM (inactive) |
| C=CCOCC1CO1 (stereo not given) | > 92 µM (inactive) |
| Nc1cccc2ccccc12 | > 92 µM (inactive) |
| Nc1ccc([N+](=O)[O-])cc1N | > 92 µM (inactive) |
| O=C(O)CBr | > 92 µM (inactive) |
| C=CC(=O)OCCO | > 92 µM (inactive) |
| C=CC(=O)OC | > 92 µM (inactive) |

| Compound | Potency |
| --- | --- |
| Nc1cc(Cl)cc(Cl)c1 | > 92 µM (inactive) |
| C=C(C)CCl | > 92 µM (inactive) |
| CN(C)c1ccc(N=Nc2ccccc2)cc1 | > 92 µM (inactive) |
| N#CCc1ccccc1 | > 92 µM (inactive) |
| C=CC(=O)OCC(C)C | > 92 µM (inactive) |
| Nc1ccc(Oc2ccc(N)cc2)cc1 | > 92 µM (inactive) |
| Cc1ccc(N)cc1Cl | > 92 µM (inactive) |
| CCCCOCC1CO1 (stereo not given) | > 92 µM (inactive) |
| S=c1[nH]c2ccccc2[nH]1 | > 92 µM (inactive) |
| Clc1ccc(Cl)c(Cl)c1 | > 92 µM (inactive) |
| ClC(Cl)c1ccccc1 | > 92 µM (inactive) |
| Clc1ccc(C(Cl)(Cl)Cl)cc1Cl | > 92 µM (inactive) |
| N#CC(O)c1ccccc1 (stereo not given) | > 92 µM (inactive) |
| Oc1ccc(Cl)c(Cl)c1 | > 92 µM (inactive) |
| CC(C#N)CCC#N (stereo not given) | > 92 µM (inactive) |
| ClC(Br)Br | > 92 µM (inactive) |
| CCC(Cl)[N+](=O)[O-] (stereo not given) | > 92 µM (inactive) |
| c1ccc(P(c2ccccc2)c2ccccc2)cc1 | > 92 µM (inactive) |
| [O-][Cl+2]([O-])O | > 92 µM (inactive) |
| CCCN(CCC)c1c([N+](=O)[O-])cc(C(F)(F)F)cc1[N+](=O)[O-] | > 92 µM (inactive) |
